Experimental data reported in paper PMC4336329 (PLoS ONE, 2015).
The campaign covered roughly 310,000 compounds. About 14,000 (4.5%) showed an effect of 50% or more. Effects have a minus sign here. The sample as a whole holds a higher share of strong results than the screen did.

The compounds below were run against human ether-à-go-go-related gene (hERG) potassium channel (human, UniProt Q12809) (assay: primary screen, population patch clamp on CHO cells stably expressing hERG; higher = less effect of the substance).
human ether-à-go-go-related gene (hERG) potassium channel, sequence (Q12809 whole entry, looked up): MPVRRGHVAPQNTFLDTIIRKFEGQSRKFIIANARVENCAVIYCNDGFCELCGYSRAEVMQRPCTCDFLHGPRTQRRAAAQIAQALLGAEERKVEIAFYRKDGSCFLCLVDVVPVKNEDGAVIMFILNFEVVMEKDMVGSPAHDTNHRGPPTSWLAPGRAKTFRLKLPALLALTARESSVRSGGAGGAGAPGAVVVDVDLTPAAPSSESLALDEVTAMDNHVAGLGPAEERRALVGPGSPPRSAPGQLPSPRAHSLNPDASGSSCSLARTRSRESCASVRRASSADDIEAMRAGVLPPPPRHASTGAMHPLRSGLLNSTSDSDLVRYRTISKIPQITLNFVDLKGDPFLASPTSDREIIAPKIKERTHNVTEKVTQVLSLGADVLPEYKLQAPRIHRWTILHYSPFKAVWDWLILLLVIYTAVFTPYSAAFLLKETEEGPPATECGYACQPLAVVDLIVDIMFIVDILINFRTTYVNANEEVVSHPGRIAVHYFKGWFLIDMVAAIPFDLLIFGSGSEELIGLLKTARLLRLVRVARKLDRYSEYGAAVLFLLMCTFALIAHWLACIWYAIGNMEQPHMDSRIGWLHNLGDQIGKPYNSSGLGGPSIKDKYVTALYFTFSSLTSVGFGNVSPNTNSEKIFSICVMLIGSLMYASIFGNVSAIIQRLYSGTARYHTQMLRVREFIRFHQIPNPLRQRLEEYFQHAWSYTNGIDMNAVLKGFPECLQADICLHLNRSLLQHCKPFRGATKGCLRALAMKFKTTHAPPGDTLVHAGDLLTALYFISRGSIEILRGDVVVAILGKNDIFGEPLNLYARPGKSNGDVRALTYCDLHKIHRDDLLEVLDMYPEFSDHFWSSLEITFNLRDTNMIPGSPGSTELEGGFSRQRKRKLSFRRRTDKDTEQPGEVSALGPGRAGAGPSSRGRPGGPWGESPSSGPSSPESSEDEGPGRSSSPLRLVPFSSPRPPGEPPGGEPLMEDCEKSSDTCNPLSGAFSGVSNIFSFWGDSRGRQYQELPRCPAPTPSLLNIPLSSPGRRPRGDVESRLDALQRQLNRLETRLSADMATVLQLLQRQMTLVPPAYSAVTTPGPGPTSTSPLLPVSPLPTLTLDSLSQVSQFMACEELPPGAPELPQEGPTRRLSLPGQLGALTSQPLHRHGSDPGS
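Further: peak tail current of the secondary pulse compared with the same well before compound.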

SMILES	hERG current change (%, negative = inhibition) at 10uM [%]
Cc1[nH+]csc1CCOC(=O)c1ccc([N+](=O)[O-])cc1.[Cl-]	-35.4
N=c1c(S(=O)(=O)c2ccc(Br)cc2)cc2c(=O)n3ccccc3nc2n1Cc1ccco1	7.31
COc1ccc(C(=O)N2CCN(C3CCCCC3)CC2)cc1OC.O=C(O)C(=O)O	-73.6
Cc1ccc(/C=C(\NC(=O)c2ccccc2)C(=O)NCCc2ccccn2)o1	-12.8
COc1ccc(OC)c(C2=Nn3c(nnc3-c3cc(OC)c(OC)c(OC)c3)SC2)c1	-21
Cc1nc(N2CCN(C(=O)c3ccc(Cl)cc3)CC2)c(C#N)c2c1COC(C)(C)C2	-60.8
CCCOc1cccc(C2C(C(=O)c3ccc(C)o3)=C(O)C(=O)N2c2nc(C)c(C(C)=O)s2)c1 (stereo not drawn)	9.66
COc1ccc(N2CCN(C(=O)COC(=O)CNC(=O)c3cccc(OC(F)F)c3)CC2)cc1	-43.7
COc1ccc(Cl)cc1NC(=S)Nc1cccc(C)c1	10.3
Cn1c(SCC(=O)NCc2ccc3c(c2)OCO3)nnc1-c1cccs1	-17.1
N#CC1(NC(=O)COC(=O)c2cc(=O)[nH]c3ccccc23)CCCCC1	14
CCN1CCN(C(=O)/C(=C/c2ccco2)NC(=O)c2ccccc2)CC1	-70.4
CCOC(=O)c1[nH]c(C)c(C(=O)N2CCN(c3cccc(Cl)c3)CC2)c1C	-13.8
O=C(CN1C(=O)/C(=C\c2ccc(C(F)(F)F)cc2)Sc2ccccc21)NCc1ccco1	-5.39
N#CCC(=O)N/N=C/c1ccc(OCc2ccccc2)cc1	11.3
COc1cc2c(C(=O)N3CCOCC3)c(CSc3ccccc3)n(C)c2cc1Br	-6.35
Cc1nn(CC(=O)NCCCN2CC(C)CC(C)C2)c(=O)c2cccn12 (stereo not drawn)	12.9
COc1ccc(CNC(=S)Nc2ccc3nc(N4CCOCC4)cc(C)c3c2)cc1	-24
COc1ccc(-n2cc(CN3CCCC3)c(-c3cccc(F)c3)n2)cc1	-57
CCn1ncc(/C=N\NC(=O)c2cc(-c3ccc(C)cc3C)nc3ccccc23)c1C	-8.84
CNCC(=O)Nc1ccc(Cl)c(C(F)(F)F)c1	17.6
COc1cc2c(OC(C)=O)c3c(c(-c4ccc5c(c4)OCO5)c2cc1OC)C(=O)OC3	15.4
CC(c1nc2ccccc2c(=O)[nH]1)N1CCN(C)CC1 (stereo not drawn)	-5.2
COc1ccc(CN2C[C@H](Cc3ccccc3)[C@@H](CC(=O)Nc3ccccc3)C2=O)cc1	-10.5

SMILES	hERG current change (%, negative = inhibition) at 10uM [%]
CCOc1ccc2nc(NC(=S)N(C)C)sc2c1	13
Cc1c(C)c2ccc(OCC(=O)N3C[C@H]4C[C@@H](C3)c3cccc(=O)n3C4)c(C)c2oc1=O	1.39
Cc1ccc(Cn2c(CN3CCN(C(=O)c4ccco4)CC3)nc3c2c(=O)n(C)c(=O)n3C)cc1	-54.2
Cc1ccc(C)c(S(=O)(=O)N2CCN(C(=O)c3ccc(-n4cncn4)c([N+](=O)[O-])c3)CC2)c1	-72.1
COc1ccc(C(=O)C2CCCN(Cc3cnc(N4CCOCC4)s3)C2)cc1F (stereo not drawn)	-47.6
CCc1ccc(-c2cc(C)no2)cc1S(=O)(=O)NCCCN1CCN(c2ccccc2)CC1	1.91
CCNC(=O)COC(=O)c1[nH]c(C)c(C(=O)OC)c1C	8.24
O=C(N/C(=C/c1ccco1)C(=O)N1CCCCCC1)c1ccccc1	13.2
O=C(OCC(=O)N1CCc2ccccc2C1)c1cccnc1Cl	-0.321
Cc1ccc(C(=O)NC(C)c2ccccc2)cc1S(=O)(=O)N1CCOCC1 (stereo not drawn)	-1.39
COc1ccc(CN2CCCC(CNC(=O)c3ccc(F)cc3)C2)c(C)c1C (stereo not drawn)	-75.5
Cc1ccc(S(=O)(=O)C2(C(=O)N3CCCCC3C)CC2)cc1 (stereo not drawn)	1.58
Cl.OCCNCc1cc(Br)ccc1OCc1ccc(Cl)cc1	-66.6
Clc1ccc(N2CCCCCC2)nn1	4.93
O=C(C1CC1)N(CCN(Cc1ccccc1)C(=O)C1CC1)Cc1ccccc1	-28.9
CC1=CC2=NC(=O)CC(C)(C(=O)N(CC(=O)NC3CCCC3)c3cc(C)cc(C)c3)N2C=C1 (stereo not drawn)	17.9
O=C(NC1C2CC3CC(C2)CC1C3)c1ccc2c(c1)OCO2 (stereo not drawn)	-5.92
Cc1ccc(-c2nnc(N3CCCCCC3)c3ccccc23)cc1	1
N#Cc1c(NC(=O)c2cc([N+](=O)[O-])ccc2N2CCOCC2)sc2c1CCCC2	4.02
O=C(CCC1CCCN(Cc2ccc3c(c2)CCO3)C1)NCc1ccc(F)c(F)c1 (stereo not drawn)	-63.7
CC(NC(=O)CN1CCN(CC(=O)Nc2ccccc2Cl)CC1)c1ccc(Br)cc1 (stereo not drawn)	-75.1
CN(C)[C@@H]1CCC[C@H]1OC(=O)C(c1ccccc1)c1ccccc1	-65.2
COc1cccc(-n2nc(C(=O)N3CCN(Cc4ccccc4)CC3)c3ccccc3c2=O)c1	-50.3
CCOC(=O)N1CCN(C(=O)C2CCN(c3ncnc4c3sc3cccc(F)c34)CC2)CC1	-59.9

SMILES	hERG current change (%, negative = inhibition) at 10uM [%]
CN(CCOc1ccccc1)CC(O)COc1ccccc1 (stereo not drawn)	10.8
COC(=O)c1c(NC(=O)c2cccc(S(=O)(=O)N3CCN(C)CC3)c2)sc(C)c1C	13.4
COc1ccc(CN(C(=O)c2cc3ccccc3oc2=O)C2CCS(=O)(=O)C2)cc1 (stereo not drawn)	-18.9
CC(=O)N1CCN(c2ccc(S(C)(=O)=O)cc2[N+](=O)[O-])CC1	-12.7
CCN(Cc1ccccc1)CC(O)COc1ccccc1.Cl (stereo not drawn)	-25.7
CC(C)CCn1c(=O)c2ccccc2n2c(CN3CCOCC3)nnc12	-11.9
S=C(Nc1ccccc1)N1CCN(C2CCCCC2)CC1	-2.89
Cc1cc(C)n(-c2ccc(C(=O)Nc3ccc(S(=O)(=O)N(C)C)cc3)cc2)n1	-40.8
CC[C@H](C)[C@H](NC(=O)[C@H](Cc1ccc(O)cc1)NC(=O)[C@@H](N)C(C)C)C(=O)N[C@@H](Cc1cnc[nH]1)C(=O)N1CCC[C@H]1C(=O)N[C@@H](Cc1ccccc1)C(=O)O	4.75
CCN(CC)CCCN(Cc1cc2cc3c(cc2[nH]c1=O)OCO3)C(=S)Nc1ccc(OC)cc1	-46.8
Cc1ccc(C(=O)Nc2ccc(C)c(S(=O)(=O)N3CCOCC3)c2)c(C)c1	-51
Cc1ccc(C(=O)CCC(=O)Nc2cccnc2)cc1C	12.4
CCn1c(SCC(=O)NC2CCCC2)nnc1-c1ccoc1C	14
COc1ccccc1COCC(O)CN(Cc1ccco1)Cc1ccccc1O (stereo not drawn)	-27
N#CC(C#N)=Cc1cnc(N2CCN(c3ccccc3)CC2)s1	23
COc1ccc(C(CNC(=O)c2oc3ccc(Br)cc3c2C)N2CCCCC2)cc1 (stereo not drawn)	-13.3
CCCC(=O)Nc1ccc(Oc2ccc(NC(=O)CCC)cc2)cc1	2.76
CCn1c(=O)c2ccccc2n(Cc2ccc([N+](=O)[O-])cc2)c1=O	-77
CC/C(=N\Nc1ccc([N+](=O)[O-])cc1[N+](=O)[O-])c1ccc(O)cc1	21.7
Cc1ccc(CC(=O)N(C)CC(=O)N(CC(C)C)c2c(N)n(CC(C)C)c(=O)[nH]c2=O)cc1C	-2.54
Cc1cc(C(=O)C(=O)NC(C)C)c(C)n1-c1ccc([N+](=O)[O-])cc1	-22.8
Cc1ccc(NC(=O)c2sc3ncn(CC(=O)N4CCN(c5ccccn5)CC4)c(=O)c3c2C)cc1Cl	-7.77
CCCc1cc(=O)oc2cc(C)c3c(C)coc3c12	5.51
CNS(=O)(=O)c1ccc2c3c(cccc13)C(=O)N2	9.73

SMILES	hERG current change (%, negative = inhibition) at 10uM [%]
CN1N=C(C(=O)N2CCc3c([nH]c4ccccc34)C2c2ccccc2Cl)CCC1=O (stereo not drawn)	-36.9
N#Cc1ccc(NC(=O)c2cc(S(=O)(=O)N3CCOCC3)ccc2N2CCCC2)cc1	-80.4
CCN1CCN(C(=S)Nc2cccc(C(F)(F)F)c2)CC1	-7.79
CC(=O)c1ccc(OCCNS(=O)(=O)c2ccc(-n3cnnn3)cc2)cc1	-55.3
COc1ccccc1NS(=O)(=O)c1cc(C(=O)NCC(c2ccco2)N2CCCCC2)ccc1C (stereo not drawn)	-48.6
CCOCC(=O)Nc1cc(-c2cn3cccnc3n2)ccc1C	6.69
O=C(CCN1C(=O)c2ccccc2C1=O)N1CCC(c2ccccc2)C1 (stereo not drawn)	-43
CCC1=Nc2cc(C(=O)NCc3ccco3)ccc2Sc2ccc(C)cc21	-0.612
CCOc1ccccc1Cn1c(=O)oc2ccc(C)cc21	11.1
CC1Cc2ccccc2N1S(=O)(=O)c1cccc(C(=O)NCCCO)c1 (stereo not drawn)	-27.9
Cc1cccc(N2C(=O)CC(N3CCN(Cc4ccc5c(c4)OCO5)CC3)C2=O)c1 (stereo not drawn)	-19.1
COc1cccc(C(=O)N2CCN(Cc3ccccc3[N+](=O)[O-])CC2)c1	-14.5
NC(=O)C1CCN(c2oc(-c3ccccc3)nc2S(=O)(=O)c2ccc(Br)cc2)CC1	-55.9
Cc1cc(Cl)c(S(=O)(=O)NCC2CCCO2)cc1OCC(N)=O (stereo not drawn)	4.47
COc1ccccc1C1CC(c2ccccc2)=NN1S(=O)(=O)c1ccccc1 (stereo not drawn)	12
CN1CCN(C(CNS(=O)(=O)c2ccc(F)cc2)c2cccnc2)CC1 (stereo not drawn)	-7.43
Cc1cc(C(=O)NCC(=O)OCC(=O)Nc2ccc(OC(F)F)cc2)ccc1[N+](=O)[O-]	-67.8
CC(NCCc1ccc(O)cc1)C(O)c1ccc(O)cc1.Cl (stereo not drawn)	5.08
O=C1CCCc2c1cc(C(=O)O)c(=O)n2-c1ccccc1	13.9
NC(=O)c1ccc(Oc2ccc(Cl)cc2)c([N+](=O)[O-])c1	12.6
Cc1nonc1NC(=O)CSc1nc2ccc(Cl)cc2[nH]1	3.09
